Data taken from PubChem BioAssay AID1159580 (chemical genetic matrix, 2015).
Out of some 5,500 compounds screened, about 2,000 (36%) were called active. Inconclusive results (about 18%) are left out. No stated cut-off is given here; in the data, active means normalized growth mostly below about 0.91 (no sharp cut-off); inconclusive means no clear call, values can overlap the other calls; inactive means mostly above about 0.92. The list shows a part of the results.

Experiment: chemical genetic growth profiling, strain panel (AID 1159580);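 further: tested at 20 µM; growth read once vehicle control cultures reached saturation at 30 °C; 1 = growth at the plate median or of vehicle wells; lower values mean less growth of the strain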
Details: S. cerevisiae deletion strains, growth OD
[1] = locus YDL101C, strain DUN1, hits give low values
[2] = locus YHR030C, strain SLT2, hits give low values
[3] = locus YNL322C, strain KRE1, hits give low values
[4] = locus YPL055C, strain LGE1, hits give low values
[5] = locus YPL241C, strain CIN2, hits give low values

Measured: normalized growth

O=C(Nc1ccc(Cl)cc1)N1CCN(c2ncccc2C(F)(F)F)CC1
inactive: locus YAL013W, strain DEP1, hits give low values 0.996 | locus YBR229C, strain ROT2, hits give low values 0.979 | [1] 0.956 | locus YDL134C, strain PPH21, hits give low values 0.955 | locus YDR150W, strain NUM1, hits give low values 0.978 | locus YEL061C, strain CIN8, hits give low values 0.976 | locus YGR078C, strain PAC10, hits give low values 0.939 | [2] 0.713 | locus YHR087W, strain rtc3, hits give low values 0.939 | locus YJR043C, strain POL32, hits give low values 0.97 | locus YJR075W, strain HOC1, hits give low values 0.908 | locus YLR039C, strain RIC1, hits give low values 1.04 | locus YLR058C, strain SHM2 (second series), hits give low values 0.968 | locus YLR085C, strain ARP6, hits give low values 0.944 | locus YLR262C, strain YPT6, hits give low values 0.978 | locus YML094W, strain GIM5, hits give low values 0.957 | locus YMR219W, strain ESC1, hits give low values 0.976 | locus YMR263W, strain SAP30, hits give low values 0.969 | locus YMR307W, strain GAS1, hits give low values 0.805 | locus YNL153C, strain GIM3, hits give low values 0.946 | locus YNL298W, strain CLA4 (second series), hits give low values 0.893 | [3] 0.988 | locus YNR030W, strain Alg12, hits give low values 0.956 | locus YOL006C, strain TOP1, hits give low values 0.782 | [4] 0.943 | [5] 0.92 | locus YPR135W, strain CTF4, hits give low values 1.04

COc1ccccc1N1CCN(C(=O)C(C)c2ccc(CC(C)C)cc2)CC1 (stereo not given)
inactive: locus YAR019C, strain CDC15, hits give low values 0.978 | locus YBL105C, strain PKC1, hits give low values 0.983 | locus YBR135W, strain CKS1, hits give low values 0.978 | locus YBR136W, strain MEC1, hits give low values 0.984 | locus YBR160W, strain CDC28, hits give low values 0.975 | locus YDL017W, strain CDC7, hits give low values 0.981 | locus YDL028C, strain MPS1, hits give low values 0.97 | [1] 0.974 | locus YDL108W, strain KIN28, hits give low values 0.968 | locus YDL132W, strain cdc53, hits give low values 0.988 | locus YDL214C, strain PRR2, hits give low values 0.932 | locus YDR052C, strain DBF4, hits give low values 0.99 | locus YDR054C, strain cdc34, hits give low values 0.975 | locus YDR226W, strain ADK1, hits give low values 0.966 | locus YDR477W, strain SNF1, hits give low values 0.921 | locus YER123W, strain YCK3, hits give low values 0.923 | locus YER133W, strain GLC7, hits give low values 0.954 | locus YFL009W, strain cdc4, hits give low values 0.967 | locus YFL029C, strain CAK1, hits give low values 0.977 | locus YFR003C, strain YPI1, hits give low values 0.983 | locus YFR019W, strain FAB1, hits give low values 0.947 | locus YFR028C, strain CDC14, hits give low values 0.986 | locus YGR040W, strain KSS1, hits give low values 0.936 | locus YGR052W, strain FMP48, hits give low values 0.944 | locus YGR092W, strain DBF2, hits give low values 0.938 | locus YHR079C, strain IRE1, hits give low values 0.93 | locus YHR082C, strain KSP1, hits give low values 0.939 | locus YHR205W, strain SCH9, hits give low values 0.861 | locus YIL147C, strain SLN1, hits give low values 0.981 | locus YJL095W, strain BCK1, hits give low values 0.91 | locus YJL128C, strain PBS2, hits give low values 0.977 | locus YJL157C, strain FAR1, hits give low values 0.968 | locus YJR016C, strain ILV3, hits give low values 0.983 | locus YJR066W, strain TOR1 (second series), hits give low values 0.946 | locus YJR066W, strain TOR1, hits give low values 0.873 | locus YKL048C, strain ELM1, hits give low values 0.978 | locus YKL067W, strain YNK1, hits give low values 0.933 | locus YKL101W, strain HSL1, hits give low values 0.926 | locus YKL193C, strain SDS22, hits give low values 0.976 | locus YKL203C, strain TOR2, hits give low values 1.01 | locus YLR133W, strain CKI1, hits give low values 0.943 | locus YLR403W, strain SFP1, hits give low values 0.95 | locus YML070W, strain DAK1, hits give low values 0.933 | locus YMR001C, strain CDC5, hits give low values 0.972 | locus YMR205C, strain PFK2 (second series), hits give low values 0.945 | locus YMR277W, strain FCP1, hits give low values 0.966 | locus YNL006W, strain LST8, hits give low values 0.964 | locus YNL020C, strain ARK1, hits give low values 0.942 | locus YNL161W, strain CBK1, hits give low values 0.981 | locus YNL183C, strain NPR1, hits give low values 0.963 | locus YNL207W, strain RIO2, hits give low values 0.983 | locus YNL222W, strain SSU72, hits give low values 0.969 | locus YNL307C, strain MCK1 (second series), hits give low values 0.924 | locus YOL078W, strain AVO1, hits give low values 0.977 | locus YOL136C, strain PFK27, hits give low values 0.909 | locus YOR061W, strain CKA2, hits give low values 0.937 | locus YOR119C, strain RIO1, hits give low values 0.951 | locus YOR231W, strain MKK1, hits give low values 0.904 | locus YOR329C, strain SCD5, hits give low values 0.98 | locus YPL031C, strain PHO85, hits give low values 0.93 | locus YPL153C, strain RAD53, hits give low values 0.919 | locus YPL204W, strain HRR25, hits give low values 0.915 | locus YPL209C, strain IPL1, hits give low values 0.981 | locus YPL256C, strain CLN2, hits give low values 0.877 | locus YPR025C, strain CCL1, hits give low values 0.983 | locus YPR106W, strain ISR1, hits give low values 0.961 | locus YPR111W, strain DBF20, hits give low values 0.95 | strain NNK1, hits give low values 0.965 | strain TSCII, hits give low values 0.965
active: [2] 0.802 | locus YLR113W, strain HOG1, hits give low values 0.829

COc1ccccc1N1CCN(CCN(C(=O)c2ccc(I)cc2)c2ccccn2)CC1
inactive: locus YAL040C, strain CLN3, hits give low values 0.976 | locus YCL061C, strain MRC1 (second series), hits give low values 0.988 | locus YDR363W, strain ESC2, hits give low values 0.943 | locus YER002W, strain NOP16, hits give low values 1.01 | locus YGR229C, strain SMI1, hits give low values 0.984 | locus YNL175C, strain NOP13, hits give low values 0.983 | locus YNL197C, strain WHI3, hits give low values 0.996 | locus YNL224C, strain SQS1, hits give low values 0.987 | [3] 0.977 | locus YOR083W, strain WHI5 (second series), hits give low values 0.997 | [4] 0.964 | [5] 0.995
